Reference: the supplement of paper PMC4466140

Assays:
Experiment in all cases: SPOT peptide array binding signal intensity (averaged, normalized) (arbitrary units (background-subtracted, floor 0; scale differs between SH3 domains)); higher = stronger binding of the SH3 domain to the peptide
[1] = target: AgAbp1
Description: (§1)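 GST-tagged SH3 domains from S. cerevisiae (Sc), A. gossypii (Ag), C. albicans (Ca) and S. pombe (Sp) were incubated at 10 ug/ml overnight at 4 C on cellulose SPOT membranes carrying 292 synthetic 15-mer peptides mined from the S. cerevisiae proteome (cysteines replaced by serines). Binding was detected with anti-GST antibody, HRP secondary and chemiluminescence, quantified with Genespotter, and reported as normalized spot intensities averaged over biological replicates.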

[2] = target: AgBbc1
Description: as §1

[3] = target: AgBem1-D1
Description: as §1

[4] = target: AgBzz1-D1
Description: as §1

[5] = target: AgBzz1-D2
Description: as §1

[6] = target: AgCyk3
Description: as §1

[7] = target: AgFus1
Description: as §1

[8] = target: AgHof1
Description: as §1

[9] = target: AgHse1
Description: as §1

[10] = target: AgLsb1
Description: as §1

[11] = target: AgLsb4
Description: as §1

[12] = target: AgMyo5
Description: as §1

[13] = target: AgNbp2
Description: as §1

[14] = target: AgRvs167
Description: as §1

[15] = target: AgSho1
Description: as §1

[16] = target: AgSla1-D1-D2
Description: as §1

[17] = target: AgSla1-D3
Description: as §1

[18] = target: CaAbp1-D1
Description: as §1

[19] = target: CaAbp1-D2
Description: as §1

[20] = target: CaBbc1
Description: as §1

[21] = target: CaBem1-D1
Description: as §1

[22] = target: CaBzz1-D1
Description: as §1

[23] = target: CaBzz1-D2
Description: as §1

[24] = target: CaCyk3
Description: as §1

[25] = target: CaFus1
Description: as §1

[26] = target: CaHof1
Description: as §1

[27] = target: CaHse1
Description: as §1

[28] = target: CaLsb1
Description: as §1

[29] = target: CaLsb4
Description: as §1

[30] = target: CaMyo5
Description: as §1

[31] = target: CaNbp2
Description: as §1

[32] = target: CaRvs167
Description: as §1

[33] = target: CaRvs167-3
Description: as §1

[34] = target: CaSho1
Description: as §1

[35] = target: CaSla1-D1-D2
Description: as §1

[36] = target: CaSla1-D3
Description: as §1

[37] = target: ScAbp1
Description: as §1

[38] = target: ScBbc1
Description: as §1

[39] = target: ScBem1-D1
Description: as §1

[40] = target: ScBzz1-D1
Description: as §1

[41] = target: ScBzz1-D2
Description: as §1

[42] = target: ScCyk3
Description: as §1

[43] = target: ScFus1
Description: as §1

[44] = target: ScHof1
Description: as §1

[45] = target: ScHse1
Description: as §1

[46] = target: ScLsb1
Description: as §1

[47] = target: ScLsb2
Description: as §1

[48] = target: ScLsb3
Description: as §1

[49] = target: ScLsb4
Description: as §1

[50] = target: ScMyo3
Description: as §1

[51] = target: ScMyo5
Description: as §1

[52] = target: ScNbp2
Description: as §1

[53] = target: ScPex13
Description: as §1

[54] = target: ScRvs167
Description: as §1

[55] = target: ScSho1
Description: as §1

[56] = target: ScSla1-D1-D2
Description: as §1

[57] = target: ScSla1-D3
Description: as §1

[58] = target: SpAbp1-D1
Description: as §1

[59] = target: SpBbc1
Description: as §1

[60] = target: SpBzz1-D1
Description: as §1

[61] = target: SpBzz1-D2
Description: as §1

[62] = target: SpCyk3
Description: as §1

[63] = target: SpHof1
Description: as §1

[64] = target: SpHof1-2
Description: as §1

[65] = target: SpHof1-3
Description: as §1

[66] = target: SpHse1
Description: as §1

[67] = target: SpLsb1
Description: as §1

[68] = target: SpLsb4
Description: as §1

[69] = target: SpMyo1
Description: as §1

[70] = target: SpNbp2
Description: as §1

[71] = target: SpPex13
Description: as §1

[72] = target: SpRvs167
Description: as §1

[73] = target: SpSla1-D1-D2
Description: as §1

[74] = target: SpSla1-D3
Description: as §1

KIRRSSLMIPNPQQF
SPOT peptide array binding signal intensity [1]: 26.5 | SPOT peptide array binding signal intensity [2]: 56.5 | SPOT peptide array binding signal intensity [3]: 234 | SPOT peptide array binding signal intensity [4]: 18.5 | SPOT peptide array binding signal intensity [5]: 39 | SPOT peptide array binding signal intensity [6]: ≤ 0 | SPOT peptide array binding signal intensity [7]: 88 | SPOT peptide array binding signal intensity [8]: 56.8 | SPOT peptide array binding signal intensity [9]: 138 | SPOT peptide array binding signal intensity [10]: 86.5 | SPOT peptide array binding signal intensity [11]: 14 | SPOT peptide array binding signal intensity [12]: 2 | SPOT peptide array binding signal intensity [13]: 15 | SPOT peptide array binding signal intensity [14]: 1.67 | SPOT peptide array binding signal intensity [15]: 15.5 | SPOT peptide array binding signal intensity [16]: 186 | SPOT peptide array binding signal intensity [17]: 3.5 | SPOT peptide array binding signal intensity [18]: 316 | SPOT peptide array binding signal intensity [19]: 153 | SPOT peptide array binding signal intensity [20]: 214 | SPOT peptide array binding signal intensity [21]: 65.5 | SPOT peptide array binding signal intensity [22]: 195 | SPOT peptide array binding signal intensity [23]: 206 | SPOT peptide array binding signal intensity [24]: 11 | SPOT peptide array binding signal intensity [25]: 383 | SPOT peptide array binding signal intensity [26]: 1 | SPOT peptide array binding signal intensity [27]: 12.5 | SPOT peptide array binding signal intensity [28]: 4 | SPOT peptide array binding signal intensity [29]: 72.5 | SPOT peptide array binding signal intensity [30]: 20.5 | SPOT peptide array binding signal intensity [31]: 129 | SPOT peptide array binding signal intensity [32]: 42.3 | SPOT peptide array binding signal intensity [33]: 7.5 | SPOT peptide array binding signal intensity [34]: 84.5 | SPOT peptide array binding signal intensity [35]: 532 | SPOT peptide array binding signal intensity [36]: 352 | SPOT peptide array binding signal intensity [37]: 42 | SPOT peptide array binding signal intensity [38]: 22.2 | SPOT peptide array binding signal intensity [39]: 136 | SPOT peptide array binding signal intensity [40]: 40 | SPOT peptide array binding signal intensity [41]: 32 | SPOT peptide array binding signal intensity [42]: 24 | SPOT peptide array binding signal intensity [43]: 68 | SPOT peptide array binding signal intensity [44]: ≤ 0 | SPOT peptide array binding signal intensity [45]: 388 | SPOT peptide array binding signal intensity [46]: 20.5 | SPOT peptide array binding signal intensity [47]: 1.5 | SPOT peptide array binding signal intensity [48]: 15.5 | SPOT peptide array binding signal intensity [49]: ≤ 0 | SPOT peptide array binding signal intensity [50]: 5 | SPOT peptide array binding signal intensity [51]: 7 | SPOT peptide array binding signal intensity [52]: 126 | SPOT peptide array binding signal intensity [53]: 46 | SPOT peptide array binding signal intensity [54]: 40.2 | SPOT peptide array binding signal intensity [55]: 304 | SPOT peptide array binding signal intensity [56]: 526 | SPOT peptide array binding signal intensity [57]: 337 | SPOT peptide array binding signal intensity [58]: 95 | SPOT peptide array binding signal intensity [59]: 3.5 | SPOT peptide array binding signal intensity [60]: 311 | SPOT peptide array binding signal intensity [61]: ≤ 0 | SPOT peptide array binding signal intensity [62]: 6 | SPOT peptide array binding signal intensity [63]: 94.5 | SPOT peptide array binding signal intensity [64]: 24 | SPOT peptide array binding signal intensity [65]: 241 | SPOT peptide array binding signal intensity [66]: 184 | SPOT peptide array binding signal intensity [67]: 5.5 | SPOT peptide array binding signal intensity [68]: 144 | SPOT peptide array binding signal intensity [69]: 9.5 | SPOT peptide array binding signal intensity [70]: 33 | SPOT peptide array binding signal intensity [71]: 162 | SPOT peptide array binding signal intensity [72]: 17.3 | SPOT peptide array binding signal intensity [73]: 8 | SPOT peptide array binding signal intensity [74]: 68

RPPRPPPKPLHLRTE
SPOT peptide array binding signal intensity [1]: 1720 | SPOT peptide array binding signal intensity [2]: 559 | SPOT peptide array binding signal intensity [3]: 113 | SPOT peptide array binding signal intensity [4]: 270 | SPOT peptide array binding signal intensity [5]: 69 | SPOT peptide array binding signal intensity [6]: ≤ 0 | SPOT peptide array binding signal intensity [7]: 5.5 | SPOT peptide array binding signal intensity [8]: 50 | SPOT peptide array binding signal intensity [9]: 178 | SPOT peptide array binding signal intensity [10]: 27 | SPOT peptide array binding signal intensity [11]: 52 | SPOT peptide array binding signal intensity [12]: 8.25 | SPOT peptide array binding signal intensity [13]: 1310 | SPOT peptide array binding signal intensity [14]: 12.3 | SPOT peptide array binding signal intensity [15]: 836 | SPOT peptide array binding signal intensity [16]: 28 | SPOT peptide array binding signal intensity [17]: 14 | SPOT peptide array binding signal intensity [18]: 913 | SPOT peptide array binding signal intensity [19]: 4480 | SPOT peptide array binding signal intensity [20]: 626 | SPOT peptide array binding signal intensity [21]: 314 | SPOT peptide array binding signal intensity [22]: 1940 | SPOT peptide array binding signal intensity [23]: 405 | SPOT peptide array binding signal intensity [24]: 29 | SPOT peptide array binding signal intensity [25]: 61.5 | SPOT peptide array binding signal intensity [26]: 1 | SPOT peptide array binding signal intensity [27]: 1310 | SPOT peptide array binding signal intensity [28]: 0.5 | SPOT peptide array binding signal intensity [29]: 1080 | SPOT peptide array binding signal intensity [30]: 2 | SPOT peptide array binding signal intensity [31]: 567 | SPOT peptide array binding signal intensity [32]: 67 | SPOT peptide array binding signal intensity [33]: 4.75 | SPOT peptide array binding signal intensity [34]: 148 | SPOT peptide array binding signal intensity [35]: 1990 | SPOT peptide array binding signal intensity [36]: 97.5 | SPOT peptide array binding signal intensity [37]: 3670 | SPOT peptide array binding signal intensity [38]: 57.5 | SPOT peptide array binding signal intensity [39]: 4 | SPOT peptide array binding signal intensity [40]: 49 | SPOT peptide array binding signal intensity [41]: 26 | SPOT peptide array binding signal intensity [42]: 1 | SPOT peptide array binding signal intensity [43]: 8 | SPOT peptide array binding signal intensity [44]: 0.5 | SPOT peptide array binding signal intensity [45]: 131 | SPOT peptide array binding signal intensity [46]: 90 | SPOT peptide array binding signal intensity [47]: 8 | SPOT peptide array binding signal intensity [48]: 2810 | SPOT peptide array binding signal intensity [49]: 58 | SPOT peptide array binding signal intensity [50]: 72.8 | SPOT peptide array binding signal intensity [51]: 163 | SPOT peptide array binding signal intensity [52]: 1770 | SPOT peptide array binding signal intensity [53]: 1500 | SPOT peptide array binding signal intensity [54]: 375 | SPOT peptide array binding signal intensity [55]: 1530 | SPOT peptide array binding signal intensity [56]: 2390 | SPOT peptide array binding signal intensity [57]: 4.5 | SPOT peptide array binding signal intensity [58]: 2570 | SPOT peptide array binding signal intensity [59]: 6 | SPOT peptide array binding signal intensity [60]: 1060
